Laboratory results reported in PubChem BioAssay (NCATS).
Several values for one entry are separate records, joined by “and”; a condition that tells them apart may be missing. Equal entries are not always repeated. Results filed as inconclusive are left out. Activity calls are given as the source filed them. Calls follow the shape of the dose curve; as a rule, active = well fitted inhibition curve with a large enough effect; inconclusive = small, poorly fitted or top-dose-only effect; inactive = flat fitted curve, though single readings scatter.

tested on: KB-3-1; experiment: Cytotoxic Profiling of Annotated Libraries Using Quantitative High-Throughput Screening (AID 1296008); conditions: Five cell lines viability, CellTiter-Glo ATP luminescence, 48-72 h; max response: hits give low values; also: nearly all actives have a fitted effect of over 60% in size
Outline: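 Cytotoxicity was measured as CellTiter-Glo ATP luminescence, read after 10 min at room temperature. Compound treatment of the cells lasted 48 or 72 hr at 37 degrees Celsius in a qHTS format.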
% is scaled to controls: 0 for no effect and ±100 for the full control effect.

**Q.** For `CC(=O)N=c1sc(S(N)(=O)=O)nn1C`, which max response is on record?
**A.** Its max response is 21.5% (inactive).

**Q.** `C[C@]12CCC(=O)C[C@@H]1CC[C@@H]1[C@@H]2CC[C@]2(C)C=CC[C@@H]12` was tested. Which max response did it give?
**A.** Its max response is -14.2% (inactive).

**Q.** `CC12CCC(C1)C(C)(C)C2=O` (stereo not given) was tested. Which max response did it give?
**A.** Its max response is 3.69% (inactive).

**Q.** With `CN(CCO)CC(O)Cn1cnc2c1c(=O)n(C)c(=O)n2C` (stereo not given) (tested in a mixture with another compound) as the compound, how does the max response read?
**A.** The max response was -4.03% (inactive).

**Q.** `O=C(/C=C/c1cccc(F)c1)NC1CC1` was tested. Which max response did it give?
**A.** The max response was -16.5% (inactive).

**Q.** Which max response does the source give for `C=C[C@]1(C)C[C@@H](OC(=O)CSCCN(CC)CC)[C@]2(C)[C@H](C)CC[C@]3(CCC(=O)[C@H]32)[C@@H](C)[C@@H]1O` here?
**A.** Its max response is -8.95% (inactive).

**Q.** With `c1ccc2c(c1)OCC(CN1CCCCC1)O2` (stereo not given) as the compound, how does the max response read?
**A.** The max response was -16% (inactive).

**Q.** `Cc1c(C)c2c(c(C)c1OC(=O)CCC(=O)O)CC[C@@](C)(CCC[C@H](C)CCC[C@H](C)CCCC(C)C)O2` was tested. Which max response did it give?
**A.** Its max response is 3.34% (inactive).

**Q.** How did the max response turn out when `COc1cc(C)c(/C=C/C(C)=C/C=C/C(C)=C/C(=O)O)c(C)c1C` was run?
**A.** The max response was -4.57% (inactive).

**Q.** How did the max response turn out when `O=C(OC1C[C@@H]2CC3C[C@H](C1)N2CC3=O)c1c[nH]c2ccccc12` (stereo not given in full) was run?
**A.** The max response was -14.8% (inactive).

**Q.** For `CN1C(=O)OC(C)(C)C1=O`, which max response is on record?
**A.** The max response was 3.96% (inactive).

**Q.** Which max response does the source give for `CN1C(C(=O)Nc2ccccn2)C(=O)c2sc(Cl)cc2S1(=O)=O` (stereo not given) here?
**A.** The max response was 5.88% (inactive).

**Q.** With `COc1ccc(/C=N/NC(=O)c2ccncc2)c(C(=O)O)c1OC` as the compound, how does the max response read?
**A.** Its max response is -1.02% (inactive).

**Q.** `CC(C)(CO)[C@@H](O)C(=O)NCCC(=O)NCCSSCCNC(=O)CCNC(=O)[C@H](O)C(C)(C)CO` was tested. Which max response did it give?
**A.** The max response was -0.241% (inactive).

**Q.** Which max response does the source give for `NC(=O)c1ccc[n+]([C@@H]2O[C@H](COP(=O)([O-])OP(=O)(O)OC[C@H]3O[C@@H](n4cnc5c(N)ncnc54)[C@H](O)[C@@H]3O)[C@@H](O)[C@H]2O)c1` here?
**A.** Its max response is -2.72% (inactive).

**Q.** `CCN(CC)CCC(=O)N1c2ccccc2Sc2ccc(Cl)cc21` was tested. Which max response did it give?
**A.** The max response was 24.4% (inactive).

**Q.** With `CCCCCCCCCCCCCCCCCCOCC(COP(=O)([O-])OCC[N+](C)(C)C)OC` (stereo not given) as the compound, how does the max response read?
**A.** The max response was 0.811% (inactive).

**Q.** How did the max response turn out when `FC(F)(F)C(F)(F)C(F)(F)C(F)(F)C(F)(F)C(F)(F)F` was run?
**A.** Its max response is 6.4% (inactive).

**Q.** `Cc1c(O)c(=O)ccn1C` was tested. Which max response did it give?
**A.** The max response was 5.64% (inactive).

**Q.** For `C=CC(=O)O`, which max response is on record?
**A.** The max response was -9.21% (inactive).

**Q.** For `CCCCCCCCCCCC(=O)OC[C@@H](O)C1OC[C@H](O)[C@H]1O` (stereo not given in full), which max response is on record?
**A.** Its max response is 3.33% (inactive).

**Q.** With `CC(C)(Oc1ccc(C2CCCc3ccccc32)cc1)C(=O)O` (stereo not given) as the compound, how does the max response read?
**A.** Its max response is -10.9% (inactive).

**Q.** How did the max response turn out when `Cc1ncc(C[n+]2csc(CCO)c2C)c(N)n1` was run?
**A.** The max response was -14.6% (inactive).

**Q.** With `CC1(C)[C@H]2CC[C@]1(C)[C@H](O)C2` as the compound, how does the max response read?
**A.** Its max response is -0.648% (inactive).

**Q.** `CCCC(CCC)C(=O)OC1C[C@H]2CC[C@@H](C1)[N+]2(C)C` (stereo not given in full) was tested. Which max response did it give?
**A.** The max response was 11.2% (inactive) and 16.2% (inactive).
